HEK293 viab: counter-screen for SNCA expression inhibitors: cell viability; HEK-293-SNCA-luc viability, GF-AFC fluorescence, 24 h; Potency, µM (series often up to 57.1 µM), hits mostly cytotoxic; 150,000 compounds, 0.12% hits; AID 1671193; note: nearly all actives have a fitted effect of over 30% in size
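HEK-293-SNCA-luc cells (1500/well) plated 24 h, then exposed 24 h to a dilution series; GF-AFC added 30 min at 37C, fluorescence 405/540 nm; normalised to medium-only and DMSO wells, Hill fit.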
KDM5B inhibitor: inhibitors of human KDM5B histone demethylase | 220,000 compounds, 2.6% hits | Potency, µM (series often up to 57.7 µM), usual class: inhibitors | KDM5B demethylase, FDH-coupled NADH fluorescence (FDH is formaldehyde dehydrogenase) | AID 1347165; note: nearly all actives have a fitted effect of over 70% in size
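qHTS format, multiple compound concentrations. Buffer 50 mM HEPES pH 7.5/0.01% Tween-20; 200 nM KDM5BΔAP final; 10 min compound preincubation; substrate-mix levels 12.5 µM peptide, 25 µM α-KG, 0.25 mM NAD⁺; 30 min RT; ΔRFU.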
SNCA expr inh: reduces expression of the alpha-synuclein gene. HEK-293 SNCA-luciferase knock-in, luminescence, 24 h. Potency, µM (titrated, usually from 57.2 µM), actives largely listed as inhibitors. 140,000 compounds, 0.17% hits. AID 1671194; note: nearly all actives have a fitted effect of over 45% in size
IP6K1 inhibitor: IP6K1 kinase inhibition; Q92551; activity change, % (series mostly up to about 58 µM); IP6K1 kinase, ADP-Glo luminescence, 2 h; active compounds read low; 140,000 compounds, 0.81% hits; in the data active = activity change below about -25%
Target sequence (Q92551 whole entry, looked up): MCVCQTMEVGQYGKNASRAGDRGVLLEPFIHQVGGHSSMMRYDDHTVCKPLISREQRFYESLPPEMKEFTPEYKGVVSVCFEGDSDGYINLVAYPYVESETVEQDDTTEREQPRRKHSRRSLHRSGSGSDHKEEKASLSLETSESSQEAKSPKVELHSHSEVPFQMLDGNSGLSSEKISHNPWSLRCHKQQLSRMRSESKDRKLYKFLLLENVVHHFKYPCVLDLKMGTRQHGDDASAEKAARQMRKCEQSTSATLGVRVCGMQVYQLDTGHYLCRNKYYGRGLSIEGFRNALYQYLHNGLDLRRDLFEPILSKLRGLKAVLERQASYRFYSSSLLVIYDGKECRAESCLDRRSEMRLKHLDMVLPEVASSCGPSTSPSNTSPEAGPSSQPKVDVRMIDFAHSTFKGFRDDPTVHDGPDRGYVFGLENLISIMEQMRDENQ
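ADP-Glo luminescence measures ADP made by human IP6K1 during a 2 h RT reaction with ATP/IP6 (mix at 1.3 mM/130 uM); top library doses 57.5 and 19.1 uM final.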
Hits are given with their value; 0 = inactive; ? = inconclusive; - = no result shown; [ ] = dose if it differs, or a comment. The list is not random: actives were taken first. Their share in the collection is about 2.9%. Unless noted, calls come from the whole dose curve; as a rule, active = well fitted curve in the direction sought with a large enough effect; inconclusive = small, poorly fitted or top-dose-only effect, or another doubt; inactive = no such curve, though single readings can be large; an effect the other way counts as inactive or inconclusive.

SMILES	HEK293 viab	KDM5B inhibitor	SNCA expr inh	IP6K1 inhibitor
CCN(CC)c1cc(CCC(=O)NCCN(C)C2CCCCC2)ccn1	0	28.2µM	?	0
COC(=O)[C@@H]1Cc2c([nH]c3ccccc23)[C@H]2C[C@@H](NCc3cccs3)C[C@@H](c3ccccc3F)N21	0	?	0	0
FC(F)(F)c1ccc(-c2noc([C@@H]3Cc4nc[nH]c4CN3Cc3cc4ccccc4o3)n2)cc1	0	25.1µM	0	0
COC[C@@H]1CN(c2cnccn2)C[C@H]1C(=O)NCC1CC1	0	18µM	0	0
Cc1ccccc1-n1nc(-c2c(C)nc3scc(CC(=O)NC(C)C)n3c2=O)cc1C	0	28.2µM	0	0
CNC(=O)c1cc(-c2ccccc2OC)cc2c1OCCN2Cc1cccnc1	0	28µM	0	0
O=C(Nc1nnc(-c2ccccc2)o1)C1CCN(S(=O)(=O)c2cccc(C(F)(F)F)c2)CC1	-	0	-	-
COc1ncc2nc(-c3ccccc3)c(=O)n(Cc3cccs3)c2n1	0	-	0	-
NC(=O)NCC(=O)N1CCc2onc(-c3cccc4ccccc34)c2C1	0	?	0	0
CCCN1CCN(C(=O)c2ccc3c(c2)n(Cc2ccc(F)cc2)c(=O)c2ccnn23)CC1	0	22µM	0	0
COc1ccc(-c2nn(-c3ccc(C)cc3C)c(OC(C)=O)c2-c2ccc(NC(C)=O)cc2)c(OC)c1	0	31.6µM	0	0
Cc1cc2cc(-c3c(C)noc3C)nc(NC3CC3)c2o1	0	0	0	0
Cc1noc(C)c1COc1ccc(C(=O)N[C@@H]2CN(C(=O)Nc3cccc(C(F)(F)F)c3)CCC[C@H]2O)cc1	0	0	0	0
C[S+](=O)([O-])N1CCC2(CC1)C(=O)NN=C2c1ccccn1	0	0	0	0
CC(OC(=O)c1ccc(OCC(N)=O)cc1)C(=O)c1ccc2c(c1)CCC2 (centres undefined)	-	0	-	-
COc1cc(F)cc(-c2ncc3c(n2)OCCN(C)C3=O)c1	0	35.5µM	0	0
O=C(COc1ccccc1)N1C[C@@H]2C[C@H](C1)c1ccc(-c3cccc(C(F)(F)F)c3)c(=O)n1C2	0	22µM	0	0
O=C1c2cnc(-c3cc4ccccc4o3)nc2OCCN1CC1CC1	0	0	?	0
CC(C)C[C@H](NC(=O)c1csc2nc(-c3cccc(C(F)(F)F)c3)cn12)C(N)=O	0	?	0	0
COCCNCCCn1c(C(=O)CF)c(-c2ccc(C)cc2)c2c(N)ncnc21	0	-	0	-
COc1cccc(-c2nc3cnccn3c2NCCC(=O)N2CCN(C(C)C)CC2)c1	?	28µM	0	0
C=CCNC(=O)c1cnn2cc(C)ccc12	0	39.8µM	0	0
Cc1ccc(N2CC(NC(=O)c3ccc(Br)o3)CC2=O)cc1C (centres undefined)	0	0	0	0
CC1=C(C(=O)OC(C)C)C(c2ccccc2F)N2C(CC(=O)N3CCCC3)=CSC2=N1 (centres undefined)	0	?	0	0
CC(C)CNc1ccc2c(n1)C(C)(C(=O)NC1CCN(C)CC1)CN(Cc1ccccc1)C2 (centres undefined)	0	0	0	0
SMILES	HEK293 viab	KDM5B inhibitor	SNCA expr inh	IP6K1 inhibitor
CCOC(=O)c1cc2c(=O)n3ccccc3nc2n(Cc2ccco2)c1=NC(=O)c1cccc(Br)c1	0	?	0	0
O=C(c1ccc(F)cc1)c1ccc(OCc2ccc(-c3ccccc3)cc2)cc1	-	0	-	-
COc1ccc(NC(=O)c2c(NCc3cccc(OC)c3)sc3c2CCCC3)cc1	0	?	?	0
CN(Cc1ccccc1)C(=O)c1cc(-c2ccncc2)nc2ccccc12	-	0	-	-
CCOc1cc(/C=C(\C#N)C(=O)Nc2ccc(OC)cc2)ccc1OCc1cc(=O)n2nc(CC)sc2n1	0	?	0	0
Cc1ccc(Cl)cc1NC(=O)CSCc1cnn(-c2ccccc2)c1-n1cccc1	0	0	?	0
COCCNc1nc2c(S(=O)(=O)c3ccc(C)cc3)nnn2c2ccccc12	0	79µM	0	0
COc1ccnc(-c2nnc3ccc(N4CCc5ccccc5CC4)nn23)c1	0	32µM	0	0
CC(C)(C)OC(=O)COC(=O)c1ccc2c(c1)NC(=O)CS2	-	0	-	-
COc1ccc(-c2ncc3c(n2)OCCN(c2ccccc2)C3=O)cc1F	0	28.2µM	0	0
CCc1noc(-c2cccn3c(CNC(=O)Cc4ccccc4C)nnc23)n1	0	25µM	0	0
Cn1nccc1-c1cc2c(cn1)CN(Cc1ccncc1)CCN2	0	35µM	?	0
CN[C@@H]1C[C@H]2O[C@@](C)([C@H]1OC)n1c3ccccc3c3c4c(c5c6ccccc6n2c5c31)C(=O)N[C@H]4O	?	-	4.29µM	-
c1ccc(C2(c3ccccc3)CCCN(CCCn3cnnn3)C2)cc1	0	0	0	0
Cc1ccc(-c2cnc(CCC(=O)NCC3CC3)o2)cc1C	-	0	-	-
Cc1ccsc1C(=O)NCc1nnc2ccc(-c3ccc(Cl)cc3)nn12	0	31.6µM	0	0
CC(C)c1nnc(NC(=O)c2nc(S(=O)(=O)Cc3ccccc3)ncc2Cl)s1	22µM	?	?	0
CC(=O)c1ccc(NC(=O)c2ccc3c(c2)nnn3C2CCCC2)cc1	0	0	0	0
COc1ncccc1-c1cc(C(=O)NCCN2CCOCC2)c2c(c1)ncn2C	0	35.5µM	0	0
CC(=O)Nc1ccc2ncnc(N3CCCC3)c2c1	0	?	0	0
O=C(c1cnn2ccccc12)N1CCC(Cc2cccc(CO)c2)C1 (centres undefined)	0	28µM	?	0
CC(=O)O[C@@H]1CC[C@@]2(C)C(CC[C@]3(C)C2[C@H](O)C=C2[C@H]4[C@@H](C)[C@H](C)CC[C@]4(C)CC[C@]23C)[C@@]1(C)C(=O)O (some centres undefined)	0	-	-	0
CC(C)(C)c1ccc(-c2cc(C[C@H]3CNCC[C@H]3CC(=O)N3CCN(c4ccccn4)CC3)no2)cc1	?	0	0	0
COCCNc1ncc(-c2cccc(OC)c2)c2c1OCC2	0	35µM	0	0
O=C(c1cccc2[nH]ccc12)N1CCC(N2C(=O)C3(CCCCC3)C2c2ccncc2)CC1 (centres undefined)	0[12.5 µM]	22.4µM	?	0
SMILES	HEK293 viab	KDM5B inhibitor	SNCA expr inh	IP6K1 inhibitor
O=C(NCc1cccc(F)c1)c1nc2c(o1)CCN(Cc1cccc(Cl)c1)CC2	0	35.5µM	0	0
C=CCN(CC(=O)OC)Cc1cccs1	-	0	-	-
COc1ccccc1-c1cnc(Nc2ccc(CN3CCN(C)CC3)cc2)c2c1CCO2	0	35µM	0	0
COc1ccccc1-c1[nH]nc2ncc(-c3ccccc3F)nc12	0	35µM	0	0
CCn1cc(CN2CCCC(c3nc(-c4cnccn4)no3)CCNC(=O)CC2)cn1 (centres undefined)	0	0	0	0
COc1ccc(-c2ccnc3nc(C(C)C)nn23)cc1OC	0	28.2µM	0	0
CC(C)CC(=O)OC[C@H]1O[C@@](COC(=O)CC(C)C)(O[C@H]2O[C@H](CO)[C@@H](O)[C@H](O)[C@H]2OC(=O)CC(C)C)[C@@H](OC(=O)CC(C)C)[C@@H]1O	0	-	-	0
COc1ccccc1N1CCN(C(=O)c2noc(-c3ccc(C)cc3)n2)CC1	0	0	0	0
CC(=O)N1CCCC(c2nnc3n2CCNC3)C1 (centres undefined)	0	79µM	0	0
COc1ccc(C(=O)NC2CCN(c3cc(-c4ccc(OC)cc4)[nH]n3)CC2)cc1	0	?	0	0
CN(C)C(=O)c1ccc2c(c1)NC(C)(CCCCc1ccccc1)CO2 (centres undefined)	0	0	?	0

Screening data as filed in PubChem.
